The text below walks through data of PubChem BioAssay.

In general, inhibition refers to the change of the read-out against control, counted positive when it falls.

Values without a mark were called inactive. For part of these data: Entries with a potency or affinity are not part of this list. The source made the active and inactive calls. Unless noted, the rule behind the calls is not given here.

The nature of test [1]: antimalarial activity against Dd2 strain (AID 2302;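 active = growth inhibition above 50% at the single 2 µM test dose, taken to imply half-maximal potency below 2 µM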;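 note: 0% = DMSO untreated growth and 100% = chloroquine plus artemisinin killed control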). Particulars: P. falciparum Dd2 in RBCs, LDH growth readout, 72 h; at 2 µM; hits give high values.
Test [2] in a line: human hepatoma cell viability loss – ATP luminescence, cytotoxicity control for P. falciparum antimalarial project, primary screen (AID 2303;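 active = inhibition above 50%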;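 note: 0% = DMSO wells and 100% = digitonin-killed cells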). Particulars: HepG2 viability, 24-48 h, at 10 µM, hits give high values.
Test [3] concerns the target L-lactate dehydrogenase (Plasmodium falciparum (isolate CDC / Honduras)) (UniProt Q27743). Nature of the test: PfLDH activity inhibition – cell lysate, 3D7 strain, counter-screen for P. falciparum growth inhibition project (AID 2304).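 Note: 0% = vehicle and 100% = reference inhibitor.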 As to conditions: P. falciparum 3D7 crude extract, LDH APAD/NBT absorbance; at 2 µM; hits give high values.
The nature of test [4]: inhibition of 3D7 malaria parasite growth – strain 3D7 (AID 2306).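 Note: 0% = DMSO wells and 100% = chloroquine plus artemisinin control wells.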 As to conditions: P. falciparum 3D7 erythrocytic growth, LDH absorbance, 72 h; at 2 µM; hits give high values.
Test [5] addresses Calcium-dependent protein kinase 1 (Plasmodium falciparum (isolate 3D7)) (UniProt P62344). Kind of test: PfCDPK1 kinase inhibitors, biochemical, TCAMS library (AID 1159585; cut-off not given, nearly all actives have IC50 up to about 0.98 µM;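 note: inhibitors leave more ATP so luminescence rises with inhibition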). Particulars: recombinant PfCDPK1, Kinase-Glo ATP depletion luminescence. In general terms: Kinase-Glo reads ATP consumption through a luciferase reaction.
Test [6] deals with Plasmodium falciparum protein kinase 6 (PK6, PF3D7_1337100) (UniProt Q8IDW1). Kind of test: PfPK6 kinase inhibitors, biochemical, TCAMS library (AID 1159586). As to conditions: recombinant PfPK6, Kinase-Glo ATP depletion luminescence.
The target of test [7] is Protein kinase 7 (PK7), Plasmodium falciparum 3D7 (PF3D7_0213400) (UniProt Q7YTF7). Kind of test: inhibition of Plasmodium PK7 catalytic activity – biochemical, TCAMS antimalarial set, Kinase-Glo luminescence (AID 1159587). As to conditions: recombinant PfPK7, Kinase-Glo ATP depletion luminescence.
The target of test [8] is Calcium-dependent protein kinase 4 (Plasmodium falciparum (isolate 3D7)) (UniProt Q8IBS5). Nature of the test: PfCDPK4 kinase inhibitors, biochemical, TCAMS library (AID 1159588; cut-off not given, nearly all actives have IC50 up to about 0.91 µM). Particulars: recombinant PfCDPK4, Kinase-Glo ATP depletion luminescence.
Chain of Calcium-dependent protein kinase 4 (Plasmodium falciparum (isolate 3D7)) (Q8IBS5 whole entry, looked up): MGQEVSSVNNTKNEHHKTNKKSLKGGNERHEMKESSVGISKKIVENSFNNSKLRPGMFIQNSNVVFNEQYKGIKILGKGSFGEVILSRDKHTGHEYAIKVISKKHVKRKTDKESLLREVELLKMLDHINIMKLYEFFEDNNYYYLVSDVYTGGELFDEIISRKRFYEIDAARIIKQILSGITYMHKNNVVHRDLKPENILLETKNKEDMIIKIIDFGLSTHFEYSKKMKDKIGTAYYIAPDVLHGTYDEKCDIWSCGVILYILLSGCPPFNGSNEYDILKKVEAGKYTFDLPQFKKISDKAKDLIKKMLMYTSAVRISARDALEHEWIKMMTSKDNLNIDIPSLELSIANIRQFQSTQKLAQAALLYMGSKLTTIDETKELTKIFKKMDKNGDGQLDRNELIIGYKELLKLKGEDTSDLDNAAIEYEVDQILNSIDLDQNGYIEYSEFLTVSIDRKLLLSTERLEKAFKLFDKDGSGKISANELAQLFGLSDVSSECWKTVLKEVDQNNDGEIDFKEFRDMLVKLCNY

Chain of Protein kinase 7 (PK7), Plasmodium falciparum 3D7 (PF3D7_0213400) (Q7YTF7 1-343): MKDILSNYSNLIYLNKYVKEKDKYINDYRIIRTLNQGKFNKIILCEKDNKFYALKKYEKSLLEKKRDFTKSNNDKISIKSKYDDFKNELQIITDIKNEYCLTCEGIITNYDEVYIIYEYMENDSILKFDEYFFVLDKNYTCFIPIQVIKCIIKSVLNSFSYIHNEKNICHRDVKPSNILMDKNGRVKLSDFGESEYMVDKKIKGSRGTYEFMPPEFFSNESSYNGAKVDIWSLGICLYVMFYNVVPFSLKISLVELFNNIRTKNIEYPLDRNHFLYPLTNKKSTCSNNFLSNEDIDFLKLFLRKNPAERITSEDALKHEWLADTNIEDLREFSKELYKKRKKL
Chain of L-lactate dehydrogenase (Plasmodium falciparum (isolate CDC / Honduras)) (Q27743 whole entry, looked up): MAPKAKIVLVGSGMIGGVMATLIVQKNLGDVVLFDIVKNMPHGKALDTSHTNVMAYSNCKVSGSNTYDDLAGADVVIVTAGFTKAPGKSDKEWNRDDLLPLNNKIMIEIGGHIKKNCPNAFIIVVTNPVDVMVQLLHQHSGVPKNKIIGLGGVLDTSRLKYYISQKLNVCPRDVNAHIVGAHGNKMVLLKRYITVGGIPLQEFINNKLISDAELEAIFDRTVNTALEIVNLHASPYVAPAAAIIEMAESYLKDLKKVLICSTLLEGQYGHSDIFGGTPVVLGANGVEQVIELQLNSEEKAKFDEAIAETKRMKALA
Chain of Plasmodium falciparum protein kinase 6 (PK6, PF3D7_1337100) (Q8IDW1 1-305): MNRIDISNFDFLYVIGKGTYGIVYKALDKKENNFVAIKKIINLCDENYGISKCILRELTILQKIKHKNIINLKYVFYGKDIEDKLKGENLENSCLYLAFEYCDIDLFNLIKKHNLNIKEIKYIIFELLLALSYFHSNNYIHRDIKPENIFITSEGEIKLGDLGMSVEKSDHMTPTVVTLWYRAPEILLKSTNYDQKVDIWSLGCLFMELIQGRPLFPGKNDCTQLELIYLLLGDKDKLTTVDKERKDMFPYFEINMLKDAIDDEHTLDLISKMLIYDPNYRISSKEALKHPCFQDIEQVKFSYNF
Chain of Calcium-dependent protein kinase 1 (Plasmodium falciparum (isolate 3D7)) (P62344 whole entry, looked up): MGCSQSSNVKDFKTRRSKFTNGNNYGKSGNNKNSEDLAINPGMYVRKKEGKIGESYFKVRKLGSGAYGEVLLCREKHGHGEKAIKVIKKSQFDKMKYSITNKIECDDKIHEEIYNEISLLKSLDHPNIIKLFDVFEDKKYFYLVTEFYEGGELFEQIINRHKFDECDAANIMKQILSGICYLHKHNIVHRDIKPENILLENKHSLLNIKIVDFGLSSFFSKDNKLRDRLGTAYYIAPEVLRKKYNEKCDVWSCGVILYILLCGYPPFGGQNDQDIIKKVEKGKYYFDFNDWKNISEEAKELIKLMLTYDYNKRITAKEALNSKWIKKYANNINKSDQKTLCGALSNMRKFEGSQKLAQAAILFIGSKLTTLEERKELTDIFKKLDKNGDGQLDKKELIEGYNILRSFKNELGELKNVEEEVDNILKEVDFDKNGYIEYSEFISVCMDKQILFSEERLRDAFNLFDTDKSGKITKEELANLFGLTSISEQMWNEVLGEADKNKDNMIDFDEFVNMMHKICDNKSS

For `O=C(Nc1ccc(-c2nc3ccccc3[nH]2)cc1)C1CCN(Cc2ccccc2)CC1`, the growth inhibition is 82% (active) in test [1] and 100% (active) in test [4]. Further, the results for the inhibition in test [2] and in test [3] were 12% and 4%, respectively. Also, the outcome in test [5], in test [6], in test [7] and in test [8] was inactive.

With `CN1CCCN(Cc2cccc(-c3cccc(NS(=O)(=O)c4cccc5cccnc45)c3)c2)CC1`, the growth inhibition was 74% (active) in test [1] and 97% (active) in test [4]. Further, the inhibition in test [2] is 21%; in test [3] it was -6%. The outcome in test [5], in test [6], in test [7] and in test [8] was inactive.

In the case of `Cc1cc(NN=Cc2cccc([N+](=O)[O-])c2)c2ccc(C(F)(F)F)cc2n1`, the growth inhibition is 51% (active) in test [1] and 101% (active) in test [4]. Also, the inhibition in test [2] was 2%; in test [3] it was 1%. The outcome in test [5], in test [6], in test [7] and in test [8] was inactive.

With `O=C(CCCCCNC(=O)c1ccc(O)c(-c2ccc(Cl)c(Cl)c2)c1)NCCc1ccc(Cl)c(Cl)c1`, the growth inhibition in test [1] was 20%; in test [4], 97% (active). In addition, the inhibition in test [2] is 57% (active); in test [3] it was -6%. Further, the result in test [5], in test [6], in test [7] and in test [8] was inactive.

`O=C(Nc1cc(C(F)(F)F)cc(C(F)(F)F)c1)Nc1ccc(Cl)c(Cl)c1`: the growth inhibition is 100% (active) in test [1] and 101% (active) in test [4]. For the same molecule, the inhibition in test [2] is 58% (active); in test [3], 0%. Besides, the outcome in test [5], in test [6], in test [7] and in test [8] was inactive.

Consider `O=C(Nc1ccc(-c2nc3ccccc3[nH]2)cc1)c1ccc(N2CCCC2)c([N+](=O)[O-])c1`, for which the growth inhibition was 95% (active) in test [1] and 100% (active) in test [4]. In addition, the inhibition was 43% in test [2] and -1% in test [3]. In addition, the result in test [5], in test [6], in test [7] and in test [8] was inactive.

Regarding `COc1ccc2nccc([C@@H](O)CN3CCC(NC(=O)C(=O)c4c[nH]c5c(C)cccc45)CC3)c2c1`, the growth inhibition in test [1] is 94% (active); in test [4] it was 102% (active). For the same molecule, the inhibition was 17% in test [2] and -3% in test [3]. Further, the result in test [5], in test [6], in test [7] and in test [8] was inactive.

Consider `CCCCN1CC[C@@H](CCC(O)c2cc(OCCC)nc3ccc(OC)cc23)[C@@H](CC)C1` (some centres undefined), for which the growth inhibition in test [1] is 99% (active); in test [4], 100% (active). Also, the inhibition in test [2] is 23%; in test [3] it was -4%. Also, the result in test [5], in test [6], in test [7] and in test [8] was inactive.

`CCC(C)NC(=O)Cn1c2ncccc2c(=O)n1-c1ccc(C)cc1` (centres undefined): the results for the growth inhibition in test [1] and in test [4] were 63% (active) and 95% (active), respectively. In addition, the inhibition in test [2] and in test [3] was 4% throughout. In addition, the outcome in test [5], in test [6], in test [7] and in test [8] was inactive.

With `CN1CCC(N2CCN(Cc3ccc(-c4cccc(-c5nc6ccc(F)cc6[nH]5)c4)cc3)CC2)CC1`, the values for the growth inhibition in test [1] and in test [4] were 99% (active) and 101% (active), respectively. Further, the values for the inhibition in test [2] and in test [3] were 67% (active) and -1%, respectively. In addition, the result in test [5], in test [6], in test [7] and in test [8] was inactive.

With `CCn1cc(C=C2Oc3c(ccc(O)c3CN3CCCCC3C)C2=O)c2ccccc21` (centres undefined), the growth inhibition was 80% (active) in test [1] and 94% (active) in test [4]. Besides, the inhibition in test [2] is -6%; in test [3], 6%. Further, the result in test [5], in test [6], in test [7] and in test [8] was inactive.

With `CCc1ccc(C2CCN(CCCCNC(=O)c3ccc(-c4ccc(C#N)cc4)cc3)CC2)c(OCCO)c1`, the growth inhibition in test [1] is 61% (active); in test [4], 94% (active). For the same molecule, the inhibition was 24% in test [2] and -4% in test [3]. For the same molecule, the outcome in test [5], in test [6], in test [7] and in test [8] was inactive.

Take `CCc1cc2c(cc1CC)CC(NC[C@@H](O)c1ccc(O)c3[nH]c(=O)ccc13)C2`: the growth inhibition in test [1] is 9%; in test [4], 101% (active). Besides, the inhibition was -3% in test [2] and -4% in test [3]. For the same molecule, the outcome in test [5], in test [6], in test [7] and in test [8] was inactive.

With `NC(=O)c1ccccc1Nc1nc(Nc2ccc(N3CCOCC3)cc2)ncc1[N+](=O)[O-]`, the growth inhibition in test [1] is 96% (active); in test [4], 98% (active). Further, the inhibition in test [2] is 53% (active); in test [3], 1%. Moreover, the outcome in test [5], in test [6], in test [7] and in test [8] was inactive.

Turning to `O=[N+]([O-])c1cccc(-n2nc(NCc3ccc(Cl)cc3)nc2-c2ccc(F)c(C(F)(F)F)c2)c1`, the growth inhibition in test [1] was 93% (active); in test [4] it was 98% (active). The inhibition is 6% in test [2] and -3% in test [3]. In addition, the result in test [5], in test [6], in test [7] and in test [8] was inactive.

For the molecule `COc1cccc(C2CCN(CCCCNC(=O)c3ccc(NC(=O)c4ccc(Cl)cc4)cc3)CC2)c1`, the growth inhibition is 40% in test [1] and 99% (active) in test [4]. Moreover, the inhibition is 18% in test [2] and -5% in test [3]. The result in test [5], in test [6], in test [7] and in test [8] was inactive.

Turning to `Cc1cccc(-c2cc3cc(Nc4ccnc5cc(-c6nccs6)ccc45)ccc3[nH]2)c1`, the figures for the growth inhibition in test [1] and in test [4] were 100% (active) and 101% (active), respectively. Besides, the inhibition was 0% in test [2] and 1% in test [3]. Further, the result in test [5], in test [6], in test [7] and in test [8] was inactive.

With `c1ccc(Oc2ccc(Nc3ccnc4cc(-c5cccc(CNCCN6CCOCC6)c5)ccc34)cc2)cc1`, the values for the growth inhibition in test [1] and in test [4] were 98% (active) and 102% (active), respectively. Further, the values for the inhibition in test [2] and in test [3] were 12% and 7%, respectively. Also, the outcome in test [5], in test [6], in test [7] and in test [8] was inactive.
